Experimental data taken from the supplement of paper PMC7411054.
Where a name gives a salt, the structure may show the parent alone.

Key:
Settings in all cases: treatment time: 24 h
[1] = test system: A549-ACTB-RAB5A; assay: phenotypically active (imaging signature differs from DMSO and reproducible) at any of 0.3-9 uM (binary (1 = active, 0 = inactive)); higher = active
Procedure, shortened: (§1)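 After 24 h at 0.3, 1, 3 or 9 µM, with four wells per treatment, fifteen gene-edited A549, HepG2 and WPMY1 reporter lines carrying BFP, GFP and RFP/FusionRed were imaged live. Each well's live-cell features were expressed relative to solvent control wells. Deviation required ≥3 of 4 wells past the 95th percentile of control Euclidean distances, and reproducibility a median replicate Pearson correlation over the 95th percentile of non-replicates. Phenotypic activity rested on both.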

[2] = test system: A549-CANX-COX4; assay: as above
Procedure, shortened: as §1

[3] = test system: A549-GM130-SQSTM1; assay: as above
Procedure, shortened: as §1

[4] = test system: A549-TP53BP1-CLTA; assay: as above
Procedure, shortened: as §1

[5] = test system: A549-TUBA1B-RELA; assay: as above
Procedure, shortened: as §1

[6] = test system: HepG2-ACTB-RAB5A; assay: as above
Procedure, shortened: as §1

[7] = test system: HepG2-CANX-COX4; assay: as above
Procedure, shortened: as §1

[8] = test system: HepG2-GM130-SQSTM1; assay: as above
Procedure, shortened: as §1

[9] = test system: HepG2-TP53BP1-CLTA; assay: as above
Procedure, shortened: as §1

[10] = test system: HepG2-TUBA1B-RELA; assay: as above
Procedure, shortened: as §1

[11] = test system: WPMY1-ACTB-RAB5A; assay: as above
Procedure, shortened: as §1

[12] = test system: WPMY1-CANX-COX4; assay: as above
Procedure, shortened: as §1

[13] = test system: WPMY1-GM130-SQSTM1; assay: as above
Procedure, shortened: as §1

[14] = test system: WPMY1-TP53BP1-CLTA; assay: as above
Procedure, shortened: as §1

[15] = test system: WPMY1-TUBA1B-RELA; assay: as above
Procedure, shortened: as §1

[16] = test system: A549-ACTB-RAB5A; assay: lowest phenotypically active concentration; higher = less potent
Procedure, shortened: as §1

[17] = test system: A549-CANX-COX4; assay: as above
Procedure, shortened: as §1

[18] = test system: A549-GM130-SQSTM1; assay: as above
Procedure, shortened: as §1

[19] = test system: A549-TP53BP1-CLTA; assay: as above
Procedure, shortened: as §1

[20] = test system: A549-TUBA1B-RELA; assay: as above
Procedure, shortened: as §1

O=C(O)c1ccc(N2N=C(Cc3ccccc3)/C(=C/c3ccc(-c4ccccc4F)o3)C2=O)cc1
inactive: phenotypically active [1] 0 | phenotypically active [2] 0 | phenotypically active [3] 0 | phenotypically active [4] 0 | phenotypically active [5] 0 | phenotypically active [6] 0 | phenotypically active [7] 0 | phenotypically active [8] 0 | phenotypically active [9] 0 | phenotypically active [10] 0 | phenotypically active [11] 0 | phenotypically active [12] 0 | phenotypically active [13] 0 | phenotypically active [14] 0 | phenotypically active [15] 0

CN(C)CC/C=C1\c2ccccc2COc2ccc(CC(=O)O)cc21 [olopatadine]
inactive: phenotypically active [1] 0 | phenotypically active [2] 0 | phenotypically active [3] 0 | phenotypically active [4] 0 | phenotypically active [5] 0 | phenotypically active [6] 0 | phenotypically active [7] 0 | phenotypically active [8] 0 | phenotypically active [9] 0 | phenotypically active [10] 0 | phenotypically active [11] 0 | phenotypically active [12] 0 | phenotypically active [13] 0 | phenotypically active [14] 0 | phenotypically active [15] 0

O=C1NC(=O)C(c2ccccc2[N+](=O)[O-])=C1Nc1ccc(O)c(Cl)c1
active: phenotypically active [1] 1 | phenotypically active [2] 1 | phenotypically active [3] 1 | phenotypically active [4] 1 | phenotypically active [5] 1 | phenotypically active [6] 1 | phenotypically active [7] 1 | phenotypically active [8] 1 | phenotypically active [9] 1 | phenotypically active [10] 1 | phenotypically active [11] 1
9 µM: lowest phenotypically active concentration [16] | lowest phenotypically active concentration [17] | lowest phenotypically active concentration [18] | lowest phenotypically active concentration [19] | lowest phenotypically active concentration [20]
inactive: phenotypically active [12] 0 | phenotypically active [13] 0 | phenotypically active [14] 0 | phenotypically active [15] 0

C[C@@H]1C[C@H]2[C@@H]3C[C@H](F)C4=CC(=O)C=C[C@]4(C)[C@@]3(F)[C@@H](O)C[C@]2(C)[C@@]1(O)C(=O)COC(=O)C(C)(C)C [flumethasone pivalate]
active: phenotypically active [1] 1 | phenotypically active [2] 1 | phenotypically active [3] 1 | phenotypically active [4] 1 | phenotypically active [5] 1
≤ 0.3 µM: lowest phenotypically active concentration [16] | lowest phenotypically active concentration [17] | lowest phenotypically active concentration [18] | lowest phenotypically active concentration [19] | lowest phenotypically active concentration [20]
inactive: phenotypically active [6] 0 | phenotypically active [7] 0 | phenotypically active [8] 0 | phenotypically active [9] 0 | phenotypically active [10] 0 | phenotypically active [11] 0 | phenotypically active [12] 0 | phenotypically active [13] 0 | phenotypically active [14] 0 | phenotypically active [15] 0

Cc1cc(-c2ccc(/C=C3\S/C(=N\c4ccc(Cl)c(C(=O)O)c4)NC3=O)o2)c([N+](=O)[O-])cc1C
inactive: phenotypically active [1] 0 | phenotypically active [2] 0 | phenotypically active [3] 0 | phenotypically active [4] 0 | phenotypically active [5] 0 | phenotypically active [6] 0 | phenotypically active [7] 0 | phenotypically active [8] 0 | phenotypically active [9] 0 | phenotypically active [10] 0 | phenotypically active [11] 0 | phenotypically active [12] 0 | phenotypically active [13] 0 | phenotypically active [14] 0 | phenotypically active [15] 0

Nn1nnc2ccccc21
inactive: phenotypically active [1] 0 | phenotypically active [2] 0 | phenotypically active [3] 0 | phenotypically active [4] 0 | phenotypically active [5] 0 | phenotypically active [6] 0 | phenotypically active [7] 0 | phenotypically active [8] 0 | phenotypically active [9] 0 | phenotypically active [10] 0 | phenotypically active [11] 0 | phenotypically active [12] 0 | phenotypically active [13] 0 | phenotypically active [14] 0 | phenotypically active [15] 0

O=C(Nc1cccnn1)N1CCN(c2nccc(-c3ccc(F)c(F)c3)n2)CC1
inactive: phenotypically active [1] 0 | phenotypically active [2] 0 | phenotypically active [3] 0 | phenotypically active [4] 0 | phenotypically active [5] 0 | phenotypically active [6] 0 | phenotypically active [7] 0 | phenotypically active [8] 0 | phenotypically active [9] 0 | phenotypically active [10] 0 | phenotypically active [11] 0 | phenotypically active [12] 0 | phenotypically active [13] 0 | phenotypically active [14] 0 | phenotypically active [15] 0

CCCC(=O)Nc1ncnc2c1ncn2[C@@H]1O[C@@H]2COP(=O)(O)O[C@H]2[C@H]1OC(=O)CCC [Dibutyryl-cAMP, sodium salt]
inactive: phenotypically active [1] 0 | phenotypically active [2] 0 | phenotypically active [3] 0 | phenotypically active [4] 0 | phenotypically active [5] 0 | phenotypically active [6] 0 | phenotypically active [7] 0 | phenotypically active [8] 0 | phenotypically active [9] 0 | phenotypically active [10] 0 | phenotypically active [11] 0 | phenotypically active [12] 0 | phenotypically active [13] 0 | phenotypically active [14] 0 | phenotypically active [15] 0

CN(C)CCCSc1ccccc1NC(=O)/C=C/c1ccccc1 [Cinanserin hydrochloride]
inactive: phenotypically active [1] 0 | phenotypically active [2] 0 | phenotypically active [3] 0 | phenotypically active [4] 0 | phenotypically active [5] 0 | phenotypically active [6] 0 | phenotypically active [7] 0 | phenotypically active [8] 0 | phenotypically active [9] 0 | phenotypically active [10] 0 | phenotypically active [11] 0 | phenotypically active [12] 0 | phenotypically active [13] 0 | phenotypically active [14] 0 | phenotypically active [15] 0

COc1ccc(-c2noc(CSc3nnc(C)n3-c3ccc(OC)cc3)n2)cc1
inactive: phenotypically active [1] 0 | phenotypically active [2] 0 | phenotypically active [3] 0 | phenotypically active [4] 0 | phenotypically active [5] 0 | phenotypically active [6] 0 | phenotypically active [7] 0 | phenotypically active [8] 0 | phenotypically active [9] 0 | phenotypically active [10] 0 | phenotypically active [11] 0 | phenotypically active [12] 0 | phenotypically active [13] 0 | phenotypically active [14] 0 | phenotypically active [15] 0

C[C@@H]1O[C@@H](OC[C@H]2O[C@@H](Oc3c(-c4ccc(O)c(O)c4)oc4cc(O)cc(O)c4c3=O)[C@H](O)[C@@H](O)[C@@H]2O)[C@H](O)[C@H](O)[C@H]1O [Quercétine-3-rutinoside]
inactive: phenotypically active [2] 0 | phenotypically active [3] 0 | phenotypically active [4] 0 | phenotypically active [5] 0 | phenotypically active [6] 0 | phenotypically active [7] 0 | phenotypically active [8] 0 | phenotypically active [9] 0 | phenotypically active [10] 0 | phenotypically active [11] 0 | phenotypically active [12] 0 | phenotypically active [13] 0 | phenotypically active [14] 0 | phenotypically active [15] 0
active: phenotypically active [1] 1
9 µM: lowest phenotypically active concentration [16]

CC(=O)Nc1nnc(S(N)(=O)=O)s1 [acetazolamide]
inactive: phenotypically active [1] 0 | phenotypically active [2] 0 | phenotypically active [3] 0 | phenotypically active [4] 0 | phenotypically active [5] 0 | phenotypically active [6] 0 | phenotypically active [7] 0 | phenotypically active [8] 0 | phenotypically active [9] 0 | phenotypically active [10] 0 | phenotypically active [11] 0 | phenotypically active [12] 0 | phenotypically active [13] 0 | phenotypically active [14] 0 | phenotypically active [15] 0

NC(=O)c1ccc(N(C(N)=O)c2c(F)cccc2F)nc1-c1ccc(F)cc1F
active: phenotypically active [1] 1
9 µM: lowest phenotypically active concentration [16]
inactive: phenotypically active [2] 0 | phenotypically active [3] 0 | phenotypically active [4] 0 | phenotypically active [5] 0 | phenotypically active [6] 0 | phenotypically active [7] 0 | phenotypically active [8] 0 | phenotypically active [9] 0 | phenotypically active [10] 0 | phenotypically active [11] 0 | phenotypically active [12] 0 | phenotypically active [13] 0 | phenotypically active [14] 0 | phenotypically active [15] 0
